The values that follow come from PubChem BioAssay.

A number with no mark means an inactive call. Unless noted, no stated cut-off is given here; in the data, active means inhibition above about 31%; inactive means the rest.

The first experiment in a line: 384-well plate pilot, post-Golgi transport modulator project, inhibition of yeast transport mutant growth (AID 636). The following applies: absorbance 615 nm, about 18 h, hits give high values.
As for `Cn1c2c(c(=O)[nH]c1=O)C(NC(=O)c1ccco1)(C(F)(F)F)C(=O)N2` (stereo not given), the inhibition was -1.45%.
As for `c1ccc(CSCc2cn3ccsc3n2)cc1`, the inhibition was -0.27%.
Still for that read-out and setting: to `CCCn1c(SCC(=O)Nc2cc(C)on2)nc2c1c(=O)n(C)c(=O)n2C` belongs 0%.
The same measure, in the same setting: then `CCN(CC)C(=O)C1CCC(CNS(=O)(=O)c2cccc3cccnc23)CC1` (stereo not given), with -1.87%; and `CC(C)OC(=O)CSc1nnnn1-c1ccc2c(c1)OCCO2`, with -7.03%; and `Cc1ccc(OCC(=O)N2CCN(C(=O)CCC3CCCC3)CC2)cc1`, with -6.89%.
Regarding `CC1(C)CC(=O)C(C=Nc2ccncc2)=C(O)C1`, the inhibition was -4.19%.
The same measure, in the same setting: to `CCCCN(CC)S(=O)(=O)N1CCC(C(=O)NCc2ccc(F)cc2)CC1` belongs -4.34%.
The same measure, in the same setting: to `CCOC(=O)C1(C(=O)OCC)C(c2ccccc2)CC(O)N1C(C)=O` (stereo not given) belongs -6.18%.
On the same count and under the same terms, then `CCOc1ccccc1N(C(=O)c1ccco1)C(C(=O)NC1CCCC1)c1cccnc1` (stereo not given), with -1.78%.
On to `Cc1ccc(CNC(=O)C2CC(=O)OC23CCCC3)c(C)c1` (stereo not given), for which the inhibition was -5.89%.
The same measure, in the same setting: to `Cc1ccc(-c2nnc(-c3ccc(Br)cc3)o2)o1` belongs -5.87%.
Take `COC(=O)CSc1nc2sc3c(c2c(=O)n1C1CCCCC1)CCN(C)C3`: the inhibition was -5.66%.
Still for that read-out and setting: to `CCOC(=O)Cc1csc(NC(=O)CSc2nnc(C(C)C)n2CC)n1` belongs -6.13%; to `CCOC(=O)Cn1nnnc1CN(Cc1ccc(OC)cc1)Cc1cc2cc(C)cc(C)c2[nH]c1=O`, -1.32%; to `CC(=O)CCc1ccc(OCCCCn2cncn2)cc1`, -4.94%.
On the same count and under the same terms, to `COc1ccc(CC(=O)OCn2nnc3ccccc3c2=O)cc1` belongs -5.6%.
On the same count and under the same terms, to `CC(=O)Nc1sc2c(c1C#N)CCCCC2` belongs -4.93%.
Turning to `Cc1ccccc1-c1nc(CS(=O)(=O)CC(=O)N(C)C2CCCCC2)c(C)o1`, the inhibition was 0.27%.
Still for that read-out and setting: to `COCCn1c(CN(Cc2ccccc2)Cc2ccccc2)nc2c1c(=O)n(C)c(=O)n2C` belongs -1.87%.
On the same count and under the same terms, to `Cn1c(SCc2ccccc2)nnc1C1CCCNC1` (stereo not given) belongs 0%; to `COc1cccc(N(C(=O)c2ccco2)C(C(=O)NC2CCCC2)c2ccc(N(C)C)cc2)c1` (stereo not given), -5.45%; to `O=C(CCSc1ccccc1)Nc1ccc(S(=O)(=O)N2CCOCC2)cc1`, -9.18%.
Still for that read-out and setting: to `Cc1cc(Nc2ccccc2F)n2ncnc2n1` belongs -0.67%; to `CCOP(=O)(c1ccc(N(C)C)cc1)C(O)c1c(Cl)cccc1Cl` (stereo not given), -1.6%.
For the compound `CCN1CCN(c2c(Cl)cccc2NC(=O)c2ccc3c(c2)OCCO3)CC1`, the inhibition is -5%.
The same measure, in the same setting: then `CC1CN(c2nc3ccccc3nc2C(C#N)C(=O)OC2CCCCC2)CC(C)O1` (stereo not given), with -5.07%.
The same measure, in the same setting: then `CCOc1cc(NC(=O)c2ccccn2)c(OCC)cc1NC(=O)CC(C)C`, with 1.2%.
As for `C(#Cc1ccccc1)Cn1nnc2ccccc21`, the inhibition was 0.9%.
On the same count and under the same terms, to `Cn1cccc1Cc1nnc(SCC(N)=O)n1-c1ccc(F)cc1` belongs -1.28%; to `Cn1c(=O)c2c(-c3ccncc3)c3c(nc2n(C)c1=O)-c1ccccc1C3=O`, -1.6%; to `CCCCOC(=O)CSc1nc2c(cc1C#N)C(=O)CC(C)(C)C2`, -5.13%.
On the same count and under the same terms, then `COCCN(C(=O)CNC(=O)c1ccco1)C(C(=O)NC1CCCCC1)c1cccc(OC)c1` (stereo not given), with -1.3%; and `CCCCCn1c2nc3ccccc3nc2c2c(=O)n(CC(C)C)cnc21`, with -0.79%.
The same measure, in the same setting: to `CCOC(=O)c1sc2nc(SCC#N)n(CCCN3CCCC3=O)c(=O)c2c1C` belongs -5%; to `COc1ccc(N2C(=O)C3C4C=CC(C4)C3C2=O)nn1` (stereo not given), -0.91%.
As to `Clc1cccc(-c2nn3c(Cn4cnc5ccccc54)nnc3s2)c1`, the inhibition was 0.92%.
On the same count and under the same terms, then `O=C(O)C1CCCN1c1ncnc2c1oc1ccccc12` (stereo not given), with -0.4%; and `O=C(NCCSCc1ccco1)Nc1cccc(Cl)c1`, with -5.33%.
On the same count and under the same terms, to `CCSc1nc2c(c(=O)n(C)c(=O)n2C)n1Cc1ccc(Cl)cc1` belongs -0.92%.

Another experiment can be described thus: growth suppression of yeast trafficking mutant, preliminary HTS, modulators of trafficking downstream of Golgi apparatus project, 1536-format plate, OD 615 nm (AID 637; in the data active means inhibition above about 30%). The following applies: yeast transport mutant growth, absorbance 615 nm, 18 h; hits give high values.
For `Cn1c2c(c(=O)[nH]c1=O)C(NC(=O)c1ccco1)(C(F)(F)F)C(=O)N2` (stereo not given), the inhibition was 0.66%.
Same read-out and setting: then `c1ccc(CSCc2cn3ccsc3n2)cc1`, with -3.49%.
On to `CCCn1c(SCC(=O)Nc2cc(C)on2)nc2c1c(=O)n(C)c(=O)n2C`, for which the inhibition was -4.19%.
Still for that read-out and setting: to `CCN(CC)C(=O)C1CCC(CNS(=O)(=O)c2cccc3cccnc23)CC1` (stereo not given) belongs -2.3%; to `CC(C)OC(=O)CSc1nnnn1-c1ccc2c(c1)OCCO2`, -2.33%; to `Cc1ccc(OCC(=O)N2CCN(C(=O)CCC3CCCC3)CC2)cc1`, -2.33%.
Same read-out and setting: then `CC1(C)CC(=O)C(C=Nc2ccncc2)=C(O)C1`, with -7.62%.
Still for that read-out and setting: then `CCCCN(CC)S(=O)(=O)N1CCC(C(=O)NCc2ccc(F)cc2)CC1`, with 2.62%.
Regarding `CCOC(=O)C1(C(=O)OCC)C(c2ccccc2)CC(O)N1C(C)=O` (stereo not given), the inhibition was 2.54%.
Still for that read-out and setting: to `CCOc1ccccc1N(C(=O)c1ccco1)C(C(=O)NC1CCCC1)c1cccnc1` (stereo not given) belongs -2.54%; to `Cc1ccc(CNC(=O)C2CC(=O)OC23CCCC3)c(C)c1` (stereo not given), 3.17%; to `Cc1ccc(-c2nnc(-c3ccc(Br)cc3)o2)o1`, -1.64%.
On the same count and under the same terms, then `COC(=O)CSc1nc2sc3c(c2c(=O)n1C1CCCCC1)CCN(C)C3`, with 1.83%; and `CCOC(=O)Cc1csc(NC(=O)CSc2nnc(C(C)C)n2CC)n1`, with 1.59%.
Still for that read-out and setting: to `CCOC(=O)Cn1nnnc1CN(Cc1ccc(OC)cc1)Cc1cc2cc(C)cc(C)c2[nH]c1=O` belongs -0.55%; to `CC(=O)CCc1ccc(OCCCCn2cncn2)cc1`, 1.59%; to `COc1ccc(CC(=O)OCn2nnc3ccccc3c2=O)cc1`, -5.56%.
Regarding `CC(=O)Nc1sc2c(c1C#N)CCCCC2`, the inhibition was -2.54%.
Same read-out and setting: then `Cc1ccccc1-c1nc(CS(=O)(=O)CC(=O)N(C)C2CCCCC2)c(C)o1`, with -5.08%; and `COCCn1c(CN(Cc2ccccc2)Cc2ccccc2)nc2c1c(=O)n(C)c(=O)n2C`, with 1.5%.
Same read-out and setting: to `Cn1c(SCc2ccccc2)nnc1C1CCCNC1` (stereo not given) belongs 0.17%; to `COc1cccc(N(C(=O)c2ccco2)C(C(=O)NC2CCCC2)c2ccc(N(C)C)cc2)c1` (stereo not given), -2.13%; to `O=C(CCSc1ccccc1)Nc1ccc(S(=O)(=O)N2CCOCC2)cc1`, -1.27%.
Turning to `Cc1cc(Nc2ccccc2F)n2ncnc2n1`, the inhibition is 0.16%.
On the same count and under the same terms, then `CCOP(=O)(c1ccc(N(C)C)cc1)C(O)c1c(Cl)cccc1Cl` (stereo not given), with -2.58%.
Take `CCN1CCN(c2c(Cl)cccc2NC(=O)c2ccc3c(c2)OCCO3)CC1`: the inhibition is 3%.
On the same count and under the same terms, to `CC1CN(c2nc3ccccc3nc2C(C#N)C(=O)OC2CCCCC2)CC(C)O1` (stereo not given) belongs 2.54%; to `CCOc1cc(NC(=O)c2ccccn2)c(OCC)cc1NC(=O)CC(C)C`, -6.23%.
Same read-out and setting: then `C(#Cc1ccccc1)Cn1nnc2ccccc21`, with 4.33%; and `Cn1cccc1Cc1nnc(SCC(N)=O)n1-c1ccc(F)cc1`, with 1.33%; and `Cn1c(=O)c2c(-c3ccncc3)c3c(nc2n(C)c1=O)-c1ccccc1C3=O`, with 9.37%.
Turning to `CCCCOC(=O)CSc1nc2c(cc1C#N)C(=O)CC(C)(C)C2`, the inhibition was -2.73%.
Same read-out and setting: then `COCCN(C(=O)CNC(=O)c1ccco1)C(C(=O)NC1CCCCC1)c1cccc(OC)c1` (stereo not given), with -1.17%.
On the same count and under the same terms, then `CCCCCn1c2nc3ccccc3nc2c2c(=O)n(CC(C)C)cnc21`, with 3.55%.
For the compound `CCOC(=O)c1sc2nc(SCC#N)n(CCCN3CCCC3=O)c(=O)c2c1C`, the inhibition is -1.48%.
Still for that read-out and setting: to `COc1ccc(N2C(=O)C3C4C=CC(C4)C3C2=O)nn1` (stereo not given) belongs -4.59%.
The same measure, in the same setting: to `Clc1cccc(-c2nn3c(Cn4cnc5ccccc54)nnc3s2)c1` belongs 5.9%.
Same read-out and setting: then `O=C(O)C1CCCN1c1ncnc2c1oc1ccccc12` (stereo not given), with -7.1%; and `O=C(NCCSCc1ccco1)Nc1cccc(Cl)c1`, with -3.97%.
For the compound `CCSc1nc2c(c(=O)n(C)c(=O)n2C)n1Cc1ccc(Cl)cc1`, the inhibition was 2.36%.
